Holding throughout (test): NCI-60 one-dose screen, 48 h (100 = growth as untreated, 0 = no growth, -100 = all killed)
Settings in all cases: 10 µM

Experiment [1] has as its system DU-145 prostate.
Experiment [2] has as its system K-562 leukemia.
Experiment [3] concerns MALME-3M melanoma.
In experiment [4] the test system is MDA-MB-231 breast.
The test system of experiment [5] is SF-268 CNS.
Experiment [6] deals with SF-295 CNS.
In experiment [7] the test system is SF-539 CNS.
For experiment [8], the system named is UACC-257 melanoma.
In experiment [9] the test system is M14 melanoma.

SMILES strings stand for the structures. About 83,000 compounds went through this panel and 20% of them were active in at least one assay; those are over-represented in the sample as a whole.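 Compound tested at a single concentration for 48 hours in 96-well plates; a percent growth value below 10 was scored as active.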 A number with no mark means an inactive call. The source made the active and inactive calls.

Regarding `COc1ccc2[nH]c(=O)c(CSc3ccc(Nc4nccc(-c5ccc(Cl)cc5)n4)cc3)cc2c1`, the growth in experiment [1] was 111%; in experiment [2], 81.9%; in [3] it was 113%; in experiment [4], 90.1%; in [5], 99.9%; in experiment [6], 102%. In addition, the growth in experiment [7] was -41% (active); in experiment [8] it was 120%; in [9], 109%.

Consider `COc1ccc(NC(=O)Cn2c(/C=C/c3ccc(N(C)C)cc3)nc3ccccc3c2=O)cc1`, for which the growth in experiment [1] was 6.75% (active); in experiment [2] it was 58.8%; in [3], 7.28% (active); in experiment [4], 18.8%; in [5], 73%; in experiment [6], 49.5%. The growth was -60.2% (active) in experiment [7], 67.7% in [8] and 81% in experiment [9].

Turning to `C=CCn1c(SCC(=O)Nc2ccc(C(=O)/C=C/c3ccccc3)cc2)nnc1-c1c[nH]c2ccccc12`, the growth in experiment [1] is 65.8%; in experiment [2] it was 14.6%; in experiment [3], 92.4%; in experiment [4] it was 69.3%; in [5], 53.3%; in experiment [6] it was 35%. Moreover, the growth was -7.36% (active) in experiment [7], 80.3% in experiment [8] and 35.3% in [9].

Regarding `O=C1N/C(=N\c2nccs2)S/C1=C\c1cccs1`, the growth in experiment [1] is 53.2%; in experiment [2], 20.1%; in experiment [3], 28.9%; in [4], 47.6%; in experiment [5], 44.7%; in experiment [6], 13.4%. For the same compound, the growth in experiment [7] is 21.8%; in experiment [8], 49.6%; in experiment [9], 9.09% (active).

`O=S(=O)(Nc1ncccn1)c1ccc(-n2c(-c3ccccc3)nc(-c3ccccc3)c2-c2ccccc2)cc1`: the growth in experiment [1] is 101%; in [2], 92.6%; in [3] it was 111%; in experiment [4], 87.7%; in [5], 85%; in [6], 65.9%. Also, the growth was 83.4% in experiment [7], 118% in experiment [8] and 102% in experiment [9].

With `COC1=C[C@]23CCC(=O)N2CCc2cc4c(cc2[C@@H]3[C@@H]1OC(=O)CCCC(C)C)OCO4`, the growth in experiment [1] is 84.2%; in experiment [2], 17.6%; in experiment [3], 4.86% (active); in experiment [4] it was 98.5%; in [5], 133%; in [6] it was 69.9%. Further, the growth was 11.3% in [7], 78.9% in experiment [8] and 57.1% in experiment [9].

In the case of `CN(CCO)c1oc(-c2ccccc2)nc1[P+](c1ccccc1)(c1ccccc1)c1ccccc1`, the growth was 4.07% (active) in [1]; 9.88% (active) in experiment [2]; -12% (active) in [3]; -6.83% (active) in experiment [4]; 11.4% in experiment [5]; -13.8% (active) in experiment [6]. In addition, the growth is 8.12% (active) in [7], -3.98% (active) in [8] and 12.2% in [9].

Turning to `Cc1ccc2nc(COc3ccc(C(=O)NNC(=S)NCCc4ccccc4)cc3)[nH]c2c1`, the growth in experiment [1] was 98.9%; in experiment [2], 85.7%; in [3], 64.8%; in [4] it was 29.6%; in [5], 33.6%; in [6] it was 79.3%. The values for the growth in experiment [7], in experiment [8] and in experiment [9] were -1.98% (active), 103% and 106%, respectively.

On to `O=C(Nc1nc2ccccc2s1)c1ccc(Br)cc1`, for which the growth is 97.2% in experiment [1]; 64.1% in [2]; 85.2% in experiment [3]; 93.4% in experiment [4]; 112% in [5]; 67.3% in experiment [6]. Also, the values for the growth in experiment [7], in experiment [8] and in [9] were 92.8%, 85% and 96%, respectively.

Regarding `CN(C)c1ccc(/C=C/c2nc3ccccc3c(=O)n2CC(=O)Nc2ccc(Cl)cc2)cc1`, the growth is 36.7% in experiment [1]; 68.7% in experiment [2]; 15.5% in experiment [3]; 35.1% in [4]; 58.5% in experiment [5]; 27.9% in experiment [6]. In addition, the growth in experiment [7] is -63.6% (active); in experiment [8], 78.7%; in [9], 65.2%.

With `COc1cnc2c(c1)C(=O)c1c-2n(CCCNC(C)C)c(=O)c2cc(OC)c(OC)cc12`, the growth was 16.4% in [1]; 5.04% (active) in [2]; 88.7% in experiment [3]; 23.1% in experiment [4]; 41.8% in experiment [5]; 13.3% in experiment [6]. The growth in [7] is -63% (active); in [8] it was 90.1%; in experiment [9], 45.3%.

In the case of `O=C(Nc1cccc([N+](=O)[O-])c1)Nc1cccc([N+](=O)[O-])c1`, the growth in experiment [1] is 82%; in [2], 57.6%; in experiment [3], 98.6%; in [4] it was 87.5%; in experiment [5], 79.9%; in [6] it was 76.3%. For the same compound, the figures for the growth in [7], in experiment [8] and in experiment [9] were 93%, 93.2% and 87.2%, respectively.

Regarding `COc1ccc(-c2nc(-c3ccccc3)c(-c3ccccc3)n2-c2ccc(S(=O)(=O)Nc3ncccn3)cc2)cc1OC`, the growth in experiment [1] is 89%; in experiment [2], 76.8%; in [3], 106%; in experiment [4], 62.2%; in [5], 82.9%; in experiment [6] it was 46.5%. In addition, the growth in experiment [7] was 67.2%; in experiment [8], 113%; in experiment [9] it was 93.9%.

The values above are taken from PubChem BioAssay (NCI).
